Reference: PubChem BioAssay (Tox21)
Several values for one entry are separate records, joined by “and”; a condition that tells them apart may be missing. Equal values may be shown once. Records with an inconclusive call do not appear. Where a call stands in place of a potency, no number is given. A structure can be active in one record and inactive in another. Activity calls are given as the source filed them. Calls come from the whole dose curve; as a rule, active = well fitted activation curve with a large enough effect in the repeat runs; inconclusive = weak or mixed curves; inactive = no such curve, though single readings can be large or run the other way.
Potency is the fitted concentration of half-maximal effect.

These compounds were tested against Aryl hydrocarbon receptor (Homo sapiens) (UniProt P35869) (assay: qHTS assay to identify small molecule that activate the aryl hydrocarbon receptor (AhR) signaling pathway (AID 743085; note: nearly all actives have a fitted effect of over 15% in size;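 for activation: HG2L7.5c1 human HepG2 liver cells with stably integrated DRE-driven firefly reporter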)). Conditions: HepG2 AhR-luc (HG2L7.5c1), luciferase, 24 h; series mostly up to 70.3 µM.
Sequence of Aryl hydrocarbon receptor (Homo sapiens) (P35869 whole entry, looked up): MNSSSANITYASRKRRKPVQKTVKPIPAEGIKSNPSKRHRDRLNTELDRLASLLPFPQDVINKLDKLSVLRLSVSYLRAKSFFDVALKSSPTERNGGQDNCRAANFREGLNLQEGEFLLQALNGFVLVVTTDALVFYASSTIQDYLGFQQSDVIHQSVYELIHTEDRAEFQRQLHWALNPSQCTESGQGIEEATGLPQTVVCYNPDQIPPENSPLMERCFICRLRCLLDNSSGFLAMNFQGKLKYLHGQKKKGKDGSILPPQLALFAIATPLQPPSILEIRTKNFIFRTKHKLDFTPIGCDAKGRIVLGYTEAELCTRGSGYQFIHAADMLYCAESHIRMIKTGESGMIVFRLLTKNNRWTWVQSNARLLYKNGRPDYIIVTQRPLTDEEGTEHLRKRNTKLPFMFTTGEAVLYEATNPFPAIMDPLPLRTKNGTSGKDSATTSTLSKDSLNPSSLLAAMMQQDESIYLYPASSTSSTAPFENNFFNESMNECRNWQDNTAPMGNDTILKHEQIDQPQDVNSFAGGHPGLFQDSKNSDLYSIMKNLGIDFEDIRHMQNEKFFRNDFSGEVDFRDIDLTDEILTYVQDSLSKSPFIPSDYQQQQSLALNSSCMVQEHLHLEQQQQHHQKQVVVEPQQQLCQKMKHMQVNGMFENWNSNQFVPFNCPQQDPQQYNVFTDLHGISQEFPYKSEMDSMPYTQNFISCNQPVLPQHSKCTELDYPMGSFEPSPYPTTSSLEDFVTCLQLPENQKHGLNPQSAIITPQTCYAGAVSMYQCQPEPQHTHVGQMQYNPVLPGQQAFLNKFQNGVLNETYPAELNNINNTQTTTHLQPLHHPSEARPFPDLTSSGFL
Text: U.S. Tox21 Program National Center for Advancing Translational Sciences [NCATS] NIH Chemical Genomics Center [NCGC] U.S. Environmental Protection Agency [EPA] National Institutes of Environmental Health Sciences [NIEHS] National Toxicology Program [NTP] U.S. Food and Drug Administration [FDA] Tox21 Assay overview: The Aryl hydrocarbon Receptor (AhR), a member of the family of basic helix-loop-helix transcription factors, is crucial to adaptive responses to environmental changes. AhR mediates cellular responses to environmental pollutants such as aromatic hydrocarbons through induction of phase I and II enzymes but also interacts with other nuclear receptor signaling pathways. A cell based HepG2-AhR-luc assay (HG2L7.5c1 cell line, developed by Dr. Michael S. Denison, University of California at Davis, was used to assess the activation of AhR. HepG2 (human hepatocellular carcinoma) cells were stably transfected with an Ah receptor-responsive firefly luciferase reporter gene plasmid containing 20 dioxin responsive elements and luciferase reporter gene. Increased luciferase activity can be used to identify the compounds that induce AhR activation.
Tox21 Assay Protocol Summary: 4000 cells in 5 uL/well were dispensed into white wall/solid bottom 1536-well plates using a Multidrop Combi (Thermo Fisher Scientific Inc., Waltham, MA) dispenser. After the assay plates were incubated at 37C for 5 h, 23 nL of compound or DMSO vehicle was transferred to the assay plates by a pintool station (Kalypsys, San Diego, CA). The plates were incubated at 37C for 24 hr. After 1 ul/well of CellTiter-Fluor reagent (Promega, Madison, WI) was added into the assay plates using a Flying Reagent Dispenser (FRD) (Aurora Discovery, CA), the assay plates were incubated at 37C for 30 min. The fluorescence intensity in the plates was measured using a ViewLux plate reader (PerkinElmer, Shelton, CT), followed by the addition of 4 uL of ONE-Glo Luciferase Assay reagent (Promega) using an FRD (Aurora Discovery). After the assay plates were incubated at room temperature for 30 min, luminescence intensity was measured using a ViewLux plate reader (Perkin Elmer).
For `CCC(=O)C(CC(C)N(C)C)(c1ccccc1)c1ccccc1` (stereo not given), the Potency was “inactive”.
With `Nc1ccc(-c2ccc(N)cc2)cc1` the Potency was 9.58 µM (active) and inactive and 61.1 µM (active).
With `O=C(O)c1nc(Cl)ccc1Cl` the Potency was 22.4 µM (active) and inactive.
`CCCC[N+]1(C)CCCCC1` was tested, and the Potency was “inactive”.
In the case of `O=[N+]([O-])O`, the Potency is reported as “inactive”.
`O=C(O)CC(O)(CC(=O)O)C(=O)O` was tested, and the Potency was “inactive”.
In the case of `CCCCn1cc[n+](C)c1`, the Potency is reported as “inactive”.
In the case of `CCCCCC[n+]1ccccc1`, the Potency is reported as “inactive”.
For `C[N+](C)(C)Cc1ccccc1`, the Potency was “inactive”.
For `CN(C)[C@@H]1C(=O)C(C(N)=O)=C(O)[C@@]2(O)C(=O)C3=C(O)c4c(O)cccc4[C@@](C)(O)[C@H]3[C@H](O)[C@@H]12`, the Potency was “inactive”.
With `CC(=O)[O][Hg][c]1ccccc1` the Potency was “inactive”.
In the case of `COP(=O)(OC)C(O)C(Cl)(Cl)Cl` (stereo not given), the Potency is reported as “inactive”.
`CCCCCCCCCCn1cc[n+](C)c1` was tested, and the Potency was “inactive”.
For `CCCCn1cc[n+](C)c1C`, the Potency was “inactive”.
For `O=P1(N(CCCl)CCCl)NCCCO1` (stereo not given), the Potency was “inactive”.
With `CC(=O)O` the Potency was “inactive”.
For `Cc1cc(Cl)ccc1OCC(=O)O`, the Potency was “inactive”.
`CC[N+](CC)(CC)CC` was tested, and the Potency was “inactive”.
With `O=c1nc(O)n(Cl)c(=O)n1Cl` the Potency was “inactive”.
For `O=C(O)C(Cl)Cl`, the Potency was “inactive”.
In the case of `N#CS`, the Potency is reported as “inactive”.
In the case of `C[C@]12CCC(=O)C=C1CC[C@@H]1[C@@H]2CC[C@]2(C)C(=O)CC[C@@H]12`, the Potency is reported as “inactive”.
For `CCOP(=S)(OCC)Oc1ccc2c(C)c(Cl)c(=O)oc2c1`, the Potency was 596 nM (active) and 98 nM (active).
`CC(Cl)(Cl)C(=O)O` was tested, and the Potency was “inactive”.
`Nc1ccc(-c2ccc(N)c(Cl)c2)cc1Cl` was tested, and the Potency was 7.74 µM (active) and 6.4 µM (active) and 19.3 µM (active).
In the case of `COCC(=O)N(c1c(C)cccc1C)C(C)C(=O)OC` (stereo not given), the Potency is reported as “inactive”.
In the case of `O=[N+]([O-])c1ccccc1O`, the Potency is reported as “inactive”.
In the case of `COc1ccccc1N`, the Potency is reported as 54.4 µM (active) and inactive.
`Nc1ccc(Cl)cc1` was tested, and the Potency was 24.3 µM (active) and 30.6 µM (active) and 24.8 µM (active).
For `CCNc1nc(Cl)nc(NCC)n1`, the Potency was “inactive”.
With `CCCC[n+]1cccc(C)c1` the Potency was “inactive”.
For `COc1ccc(N)cc1`, the Potency was 60.1 µM (active) and inactive and 30.6 µM (active).
In the case of `COP(=O)(OC)OC=C(Cl)Cl`, the Potency is reported as “inactive”.
With `CCC[N+]1(C)CCCCC1` the Potency was “inactive”.
`CCCCCCCCCCCCCCCCn1cc[n+](C)c1` was tested, and the Potency was “inactive”.
With `OCCOc1ccccc1` the Potency was “inactive”.
For `CNC`, the Potency was “inactive”.
`Oc1ccccc1-c1ccccc1` was tested, and the Potency was “inactive and 24.9 µM (active)”.
For `CCCCCCCCCCCCCC[P+](CCCCCC)(CCCCCC)CCCCCC`, the Potency was “inactive”.
With `O=c1[nH]c(=O)n(Cl)c(=O)n1Cl` the Potency was “inactive”.
